# From PubChem BioAssay (NCI)
# About 83,000 compounds went through this panel and 20% of them were active in at least one assay; those are over-represented in the sample as a whole.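 Plates (96-well) were seeded with cells, treated with compound at one concentration, and incubated for 48 hours before percent growth was determined.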 Calls of active or inactive are those of the source. Rule for the calls: active = growth percent below 10; inactive = the rest.
# System: HL-60(TB) leukemia
# Assay: NCI-60 one-dose screen, 48 h (100 = growth as untreated, 0 = no growth, -100 = all killed)
# Conditions: 10 µM unless noted
row,SMILES,growth
1,CN(C)C(=O)c1ccccc1-n1cnc2ccccc2c1=O,99.1% (inactive)
2,O=C(/C=C1\C=CN(CCCCO)c2ccccc21)n1ccc2ccccc21,114% (inactive)
3,CCN1CCN(c2cc(C(=O)Nc3nc4ccc(Oc5ccnc(C(=O)NC)c5)cc4s3)cc(C(F)(F)F)c2)CC1,18.7% (inactive)
4,COC(=O)CCSC1=C(C)C(=O)c2ccccc2C1=O,34.9% (inactive)
5,CCc1ccc(NC(=O)N[C@@H](Cc2cc(F)cc(F)c2)C(=O)N[C@@H]2C(=O)N3CCC[C@H]3C(=O)N3CCO[C@H](C)[C@H]3C(=O)N[C@@H](CO)C(=O)N3C[C@H](C)C[C@H]3C(=O)O[C@H]2C)c(F)c1,15.4% (inactive)
6,COc1ccc(-c2c3c(cn2Cc2cccc(OC)c2)-c2oncc2CCC3)cc1,100% (inactive)
7,O=C(COc1ccc(C2SCC(=O)N2c2ccc(F)cc2)cc1)c1ccccc1 (stereo not given),98.6% (inactive)
8,CN1CCN(Cc2ccc(NC(=O)c3cncc(C#Cc4cnc5ccc(N6CCN(C)CC6)nn45)c3)cc2C(F)(F)F)CC1,-31.5% (active)
9,CCCCCCNC(=O)Oc1ccc(/C(=C(/C)c2ccc(OC)cc2)c2ccc(OCCN3CCCC3)cc2)cc1,50.7% (inactive)
10,COc1ccc(C2c3sc4c(C)cccc4c3Oc3nc(CC(=O)Nc4ccccc4)[nH]c(=O)c32)cc1 (stereo not given),146% (inactive)
11,O=C(CSc1nc2sc3c(c2c(=O)n1-c1ccc(Cl)cc1)CCCC3)N/N=C/c1ccc(F)cc1,97.9% (inactive)
12,CCCn1cnc2c(c1=N)C(c1ccc(F)cc1)c1sc3c(CC)cccc3c1O2 (stereo not given),-36.4% (active)
13,Cc1cc(F)cc(NS(=O)(=O)c2ccc(-c3cnc(C4CC4)o3)cc2)c1,1.67% (active)
14,O=C(CSc1nnc(-c2ccc(Cl)cc2)n1-c1ccccc1)Nc1ccc(Br)cc1,81.4% (inactive)
15,CC1=C(C)C(=O)C(Nc2cccc(C)c2)=C(Br)C1=O,37% (inactive)
16,CCN1CCN(Cc2ccc(C(=O)Nc3ccc(C)c(Oc4ccc(-c5[nH]nc6ncnc(N)c56)cc4)c3)cc2C(F)(F)F)CC1,139% (inactive)
17,CC1=C(SCC(=O)OCCCCCC(C)C)C(=O)c2ccccc2C1=O,86.8% (inactive)
18,CC(Nc1c(C#N)cnc2ccc(-c3cncc(-c4n[nH]c(=O)o4)c3)cc12)c1ccccc1 (stereo not given),14.9% (inactive)
19,COc1cc(-c2ccc3ncnc(NCc4ccccc4)c3c2)cnc1OC,66% (inactive)
20,C=C(C=O)[C@@H]1CC[C@]2(C)[C@H](CC=C3[C@H]4[C@@H](C)[C@H](C)CC[C@]4(C(=O)OC)CC[C@]32C)[C@@]1(C)CCC#N,-25.2% (active)

row,SMILES,growth
1,COc1ccc2c(ccn2C(=O)N2c3ccccc3Sc3ccccc32)c1,13.7% (inactive)
2,CCO/C=N/C1=C(C#N)C(c2ccc(Cl)cc2)c2sc3c(C)cccc3c2O1 (stereo not given),-12.7% (active)
3,COc1cc(/C=C2\C(=O)Nc3cc(Cl)ccc32)ccc1OCc1ccc(F)cc1,120% (inactive)
4,C/C(=N\NC(N)=S)c1nnn(-c2ccc([N+](=O)[O-])cc2)c1C,105% (inactive)
5,COc1cc2c(cc1OC)C(Sc1ccc(F)cc1)c1c(nc(N)c(C#N)c1N)O2 (stereo not given),-14.2% (active)
6,CN1CCN(Cc2ccc(NC(=O)c3cncc(C#Cc4cnc5ccc(N6CCSCC6)nn45)c3)cc2C(F)(F)F)CC1,-41.6% (active)
7,Cc1ccc(-c2csc(N/N=C/c3cccs3)n2)cc1,84.2% (inactive)
8,O=C(/C=C1\C=CN(CCCCCCF)c2ccccc21)n1ccc2ccccc21,109% (inactive)
9,CCc1cc(O)ccc1Nc1cc(-c2ccc(-n3cccn3)cc2)[nH]n1,58.6% (inactive)
10,Cc1ccc(CSc2nc(-c3ccc(Cl)cc3)c(C#N)c(N3CCOCC3)n2)cc1,98.2% (inactive)
11,CCCCCc1ccc(S(=O)(=O)Nc2cccc(-c3csc(NC(=O)CNCCN(C)C)n3)c2)cc1,63% (inactive)
12,CC1=C2C(=C[C@@](C)(COS(N)(=O)=O)[C@@H]2O)C(=O)[C@](C)(O)C12CC2,61.4% (inactive)
13,CCOc1ccc([C@H]2C(C(=O)c3ccc(Cl)cc3)C3(N[C@@H]2c2ccccc2)C(=O)Nc2ccc(Br)cc23)cc1 (stereo not given in full),15.2% (inactive)
14,C#Cc1nc(C(=O)NCCCCCCC(=O)NO)cs1,-51.7% (active)
15,COc1cc(-c2nn(C(C)(C)C)cc2-c2ccnc(NCCCNS(=O)(=O)c3cccc(F)c3)n2)ccc1Cl,81.9% (inactive)
16,CCC(C)[C@H]1OC(=O)[C@H](C(C)C)N(C)C(=O)[C@@H](C(C)C)OC(=O)[C@H](C(C)C)N(C)C(=O)[C@@H](C(C)CC)OC(=O)[C@H](C(C)C)N(C)C1=O (stereo not given in full),-47.7% (active)
17,COc1cc(C(=O)c2cc(C(C)=O)c3cccc(C)n23)cc(OC)c1OC,10.7% (inactive)
18,CN(C)c1ncc(/C=C2\SC(=S)N(Cc3ccccc3Cl)C2=O)s1,94% (inactive)
19,CCCCCCOC(=O)c1cc(-c2ccc(F)cc2)nc2ccccc12,77.8% (inactive)
20,C#Cc1nc(C2=C(C)C(O)CC2)cs1 (stereo not given),94.2% (inactive)
